# From ChEMBL document CHEMBL1961873, “Compounds: GSK PKIS; Assays: Nanosyn kinase panel” (2012)
# Values joined by “and” are separate entries in the source; they are usually repeats but may differ in a detail not shown here. Equal values may be shown once.
# Target: T1, Inhibitor of nuclear factor kappa-B kinase subunit alpha (Homo sapiens) (UniProt O15111)
# T1 sequence (whole entry): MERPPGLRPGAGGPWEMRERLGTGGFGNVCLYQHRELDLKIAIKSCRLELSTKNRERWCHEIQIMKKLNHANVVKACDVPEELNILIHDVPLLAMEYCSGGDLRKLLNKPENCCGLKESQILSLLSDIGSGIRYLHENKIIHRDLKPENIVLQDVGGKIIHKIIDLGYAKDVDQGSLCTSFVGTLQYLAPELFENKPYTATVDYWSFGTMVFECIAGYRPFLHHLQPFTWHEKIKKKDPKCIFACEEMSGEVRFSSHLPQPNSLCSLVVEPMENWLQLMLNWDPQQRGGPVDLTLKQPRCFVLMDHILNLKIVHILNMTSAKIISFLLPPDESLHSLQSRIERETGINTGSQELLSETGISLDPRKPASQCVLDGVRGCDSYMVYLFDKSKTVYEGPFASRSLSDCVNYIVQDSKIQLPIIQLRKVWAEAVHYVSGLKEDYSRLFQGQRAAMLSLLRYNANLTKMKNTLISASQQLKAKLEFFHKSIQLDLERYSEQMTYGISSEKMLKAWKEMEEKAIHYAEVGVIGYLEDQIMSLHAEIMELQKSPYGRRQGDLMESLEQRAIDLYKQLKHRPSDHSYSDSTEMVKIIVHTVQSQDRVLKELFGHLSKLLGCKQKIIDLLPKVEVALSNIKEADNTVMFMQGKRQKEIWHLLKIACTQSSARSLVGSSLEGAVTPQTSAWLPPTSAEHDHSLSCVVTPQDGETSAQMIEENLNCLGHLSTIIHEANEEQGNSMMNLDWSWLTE
# Conditions: at 0.1 µM
# 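Also: mean percent inhibition from GSK PKIS profiling.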
row,SMILES,inhibition
1,Cc1ccc(-c2cc3c(NC(=O)C4CC4)ncnc3o2)cc1,4.84%
2,Nc1nccc(-c2c(-c3ccc(F)cc3)ncn2C2CCNCC2)n1,5.16% and -0.81%
3,CS(=O)(=O)Nc1ccc(-c2ccc3c(NC(=O)C4CC4)n[nH]c3c2)cc1,6.65%
4,Cn1c(-c2nonc2N)nc2cnccc21,1.72%
5,Cc1cc(O)cc(C)c1/C=C/c1cncc(C(N)=O)c1,7.66%
6,CNC(=O)c1sc(-n2cnc3cc(OC)c(OC)cc32)cc1OCc1ccccc1C(F)(F)F,9.1%
7,COC(=O)Nc1nc2ccc(Oc3ccc(NC(=O)Nc4cc(C(F)(F)F)ccc4F)cc3)cc2s1,4.91%
8,COc1cc2c(cc1Nc1nc(Nc3cccc(F)c3C(N)=O)c3cc[nH]c3n1)N(C(=O)CN1CCN(C(C)C)CC1)CC2,2.84%
9,CS(=O)(=O)CCNCc1ccoc1-c1ccc2ncnc(Nc3ccc(OCc4ccccc4)cc3)c2c1,1.95%
10,O=C(O[C@H]1CN[C@H](C#Cc2cc3ncnc(Nc4ccc5c(cnn5Cc5ccccc5)c4)c3s2)C1)N1CCOCC1,1.12%
11,COc1c(C(N)=O)cc(-c2ccc(Cl)cc2)cc1-c1ccc(S(N)(=O)=O)cc1,2.15%
12,CCS(=O)(=O)c1ccc(OC)c(Nc2ncc(-c3cccc(C(C)=O)c3)o2)c1,-1.71%
13,CNC(=O)c1ncccc1Nc1nc(Nc2cc3c(cc2OC)CCCN3C(=O)CN(C)C)nc2[nH]ccc12,12.9%
14,CC(C)c1ccc(-c2cc(-c3c[nH]nc3-c3ccccn3)ccn2)cc1,7.45%
15,Fc1cccc(COc2ccc(Nc3ncncc3C#Cc3ccccc3)cc2Cl)c1,6.1%
16,FC(F)(F)CNc1nccc(-c2cnn3ncccc23)n1,1.92%
